Assay [1] concerns the target T1, Protein deacetylase HDAC6 (Homo sapiens) (UniProt Q9UBN7).
T1 sequence (whole entry): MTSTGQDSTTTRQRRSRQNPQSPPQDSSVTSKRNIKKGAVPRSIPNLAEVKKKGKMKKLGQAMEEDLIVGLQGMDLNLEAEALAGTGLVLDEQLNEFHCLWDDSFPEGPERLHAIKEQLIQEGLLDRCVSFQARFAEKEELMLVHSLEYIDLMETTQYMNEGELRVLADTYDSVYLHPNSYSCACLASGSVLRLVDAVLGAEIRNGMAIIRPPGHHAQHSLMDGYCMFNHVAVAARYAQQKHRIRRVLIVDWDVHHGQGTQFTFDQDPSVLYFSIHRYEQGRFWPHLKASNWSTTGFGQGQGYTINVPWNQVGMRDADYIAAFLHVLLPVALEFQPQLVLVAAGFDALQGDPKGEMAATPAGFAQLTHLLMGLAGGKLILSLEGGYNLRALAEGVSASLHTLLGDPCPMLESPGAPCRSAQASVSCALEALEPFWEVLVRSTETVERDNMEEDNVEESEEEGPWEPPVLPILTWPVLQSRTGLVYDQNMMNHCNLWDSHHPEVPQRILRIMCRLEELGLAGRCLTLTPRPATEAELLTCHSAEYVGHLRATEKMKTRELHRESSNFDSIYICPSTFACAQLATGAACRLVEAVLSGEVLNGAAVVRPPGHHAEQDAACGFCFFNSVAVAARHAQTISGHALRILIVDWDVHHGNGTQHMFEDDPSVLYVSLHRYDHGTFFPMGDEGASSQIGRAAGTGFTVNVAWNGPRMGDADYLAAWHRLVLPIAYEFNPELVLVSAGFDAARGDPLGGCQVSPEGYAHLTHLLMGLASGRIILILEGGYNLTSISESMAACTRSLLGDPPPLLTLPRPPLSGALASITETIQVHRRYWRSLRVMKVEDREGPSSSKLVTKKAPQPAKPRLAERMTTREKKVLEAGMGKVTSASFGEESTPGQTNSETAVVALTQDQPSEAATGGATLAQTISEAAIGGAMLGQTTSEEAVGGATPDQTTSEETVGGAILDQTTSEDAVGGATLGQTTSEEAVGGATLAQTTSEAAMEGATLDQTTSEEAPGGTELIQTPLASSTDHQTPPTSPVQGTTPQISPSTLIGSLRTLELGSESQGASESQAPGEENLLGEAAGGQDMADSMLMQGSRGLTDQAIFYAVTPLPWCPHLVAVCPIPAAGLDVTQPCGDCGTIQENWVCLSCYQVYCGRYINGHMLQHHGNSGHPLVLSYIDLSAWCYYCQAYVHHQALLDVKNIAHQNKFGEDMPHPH
The settings on record: at 10 µM.

Assay [2] has as its target Protein deacetylase HDAC6 (Homo sapiens) (UniProt Q9UBN7). The settings on record: at 10 µM. This is another data set of the same source.

As usually defined, the inhibition is the relative decrease from the control value, in per cent.

Among all 5,600 compounds or so, about 390 (7%) showed an effect of 50% or more. This is one part of a sample in which strong results are shown more often than they occur.

Take `N[C@@H](Cc1cc(-c2ccc(Cl)cc2Cl)cc(CP(=O)(O)O)c1O)C(=O)O`: the inhibition in assay [1] is 4.67%.

`[K+]`: the inhibition in assay [1] was 17.5%.

Consider `c1ccc(Oc2nc3ncnc-3c(NC3CCCCC3)[nH]2)cc1`, for which the inhibition in assay [1] was -6.25%.

As to `CC(C)(C)c1cc(C(=O)/C=C/c2ccc(C(=O)O)cc2)cc(C(C)(C)C)c1`, in assay [1], the inhibition turned out to be 35.2%.

Turning to `O=C(O)Cc1cccc2c(=O)cc(-c3ccccc3)oc12`, the inhibition in assay [1] was 23.3%.

With `COc1ccc(C(=O)NCc2ccc(OCCN(C)C)cc2)cc1OC`, in assay [1], the inhibition was found to be 1.13%.

Consider `CC(=O)[C@H]1CC[C@H]2[C@@H]3C[C@H](C)C4=CC(=O)CC[C@]4(C)[C@H]3[C@@H](O)C[C@]12C`, for which, in assay [1], the inhibition came to 19.3%.

On to AUROTHIOGLUCOSE, CHEMBL1697725, for which, in assay [2], the inhibition worked out at 8.56%.

In the case of `Cc1ccc2c(c1)C(=O)[C@]1(O)CCN(c3ccccc3)C1=N2`, the inhibition in assay [1] turned out to be -8.19%.

Consider `Cc1c(C2CCN(CCc3ccccc3)CC2)noc1-c1ccc(Cl)cc1`, for which the inhibition in assay [1] amounted to 5.51%.

For `CN(Cc1ccccc1)C(=O)[C@H](Cc1ccc2ccccc2c1)NC(=O)[C@@H]1C[C@@H](O)CN1C(=O)c1cn(C)c2ccccc12`, the inhibition in assay [1] came to 84.1%.

`C/C=C1\C(=O)C[C@H]2[C@@H]3CCC4=CC(=O)CC[C@]4(C)[C@H]3CC[C@]12C`: the inhibition in assay [1] came out at -4.59%.

In the case of `CN(NC(=O)CC(=O)NN(C)C(=S)c1ccccc1)C(=S)c1ccccc1`, the inhibition in assay [1] worked out at 1.95%.

Regarding `NS(=O)(=O)c1cc2c(cc1Cl)NC(CC1CCCC1)NS2(=O)=O` (stereo not given), the inhibition in assay [1] came out at 9.09%.

`O=C(Nc1cccnc1)c1cc(-c2ccnc(F)c2)ccc1OCc1ccccc1`: the inhibition in assay [1] is 9.93%.

Regarding `COc1cc(C(=O)NS(=O)(=O)c2ccccc2C)ccc1Cc1cn(C)c2ccc(NC(=O)OC3CCCC3)cc12`, in assay [1], the inhibition is 73.7%.

For `COc1cc(/C=C/c2ccc(O)cc2)cc(OC)c1`, the inhibition in assay [1] was 99%.

As for `Nc1ncnc2c1ncn2[C@@H]1O[C@H](CO)C[C@H]1O`, the inhibition in assay [1] was -9.63%.

Take `COc1cccc(CCc2ccccc2OCC[C@@H]2C[C@@H](O)CN2C)c1`: the inhibition in assay [1] was 12.1%.

On to `NCCNS(=O)(=O)c1ccc(Cl)c2ccncc12`, for which the inhibition in assay [1] is 8.69%.

Take `CCc1nc2ccc(Cl)cn2c1C(=O)NCc1ccc(N2CCC(c3ccc(OC(F)(F)F)cc3)CC2)cc1`: the inhibition in assay [1] worked out at 6.99%.

Regarding `CCCCOC(=O)c1ccc(O)cc1`, the inhibition in assay [1] was 86.8%.

Take `CCN(CC)C(=S)S`: the inhibition in assay [1] is 13.4%.

On to `O=S(=O)(O)c1cc(O)ccc1O`, for which the inhibition in assay [1] stood at -4.71%.

`COC(=O)CC1CC(c2ccc(O)cc2)=NO1` (stereo not given): the inhibition in assay [1] came out at 96.7%.

For `Nc1nc(-c2nn(Cc3ccccc3F)c3ncccc23)ncc1C1CC1`, the inhibition in assay [1] turned out to be 34.9%.

On to `C[C@@]12CCC3[C@@](CC[C@@H]4[C@](C)(C(=O)O)CCC[C@@]34C)(CC1=O)C2` (stereo not given in full), for which the inhibition in assay [1] was 11.5%.

On to `NC(=O)N/N=C/c1ccc(Oc2ccc(F)cc2)cc1`, for which the inhibition in assay [1] was found to be 2.96%.

`COc1ncc2cc(C(=O)Nc3cc(C(=O)NCc4cccc(Cl)c4)ccc3Cl)c(=O)[nH]c2n1`: the inhibition in assay [1] is 4.52%.

In the case of `O=C1c2ccccc2-c2n[nH]c3cccc1c23`, in assay [1], the inhibition was determined as 88.8%.

`C#CCN1C(C)=C(C(=O)OC)C(c2cccc([N+](=O)[O-])c2)C(C(=O)OCC)=C1C` (stereo not given): the inhibition in assay [1] was -1.94%.

As for `CN(C)CCn1cc(S(=O)(=O)c2cccc(F)c2)c2cccnc21`, the inhibition in assay [1] was 14.3%.

As to `Cn1cc(CCn2cnc(-c3cnn(C)c3)c2-c2ccc(C#N)cc2)cn1`, in assay [1], the inhibition was 15%.

As for `Nc1nc(N)nc(-c2cc(Cl)ccc2Cl)n1`, in assay [1], the inhibition turned out to be 17.2%.

Consider `CC(C)=CCC/C(C)=C/CC/C(C)=C/CSc1ccccc1C(N)=O`, for which the inhibition in assay [1] was determined as -0.26%.

For `Oc1ccc2ccccc2c1Cc1c(O)ccc2ccccc12`, the inhibition in assay [1] is 25.7%.

As for `Cc1nc(C)c(C)nc1C`, in assay [1], the inhibition came out at -3.53%.

On to `CC(=C\c1ccc(Cl)cc1)/C(C)=N/O`, for which the inhibition in assay [1] is 2.85%.

Take VERTEPORFIN, CHEMBL5314346: in assay [2], the inhibition is 22.2%.

As to `O=C(Cc1ccc(-c2ccccc2)cc1)Nc1ccccn1`, in assay [1], the inhibition amounted to 56.6%.

On to `c1ccc(N2CCN(CCCOc3ccc4c(c3)OCO4)CC2)cc1`, for which the inhibition in assay [1] is 8.38%.

As to `C/N=c1/nc(-c2ccccc2)n(-c2ccccc2)s1`, the inhibition in assay [1] was 83.4%.

On to `COc1cc(C(=O)NC2CCN(C)CC2)c(F)cc1Nc1ncc2c(n1)N(C1CCCC1)CC(F)(F)C(=O)N2C`, for which the inhibition in assay [1] is 2.87%.

Turning to `CN1CCC(COc2cnc(-c3cccc(Cn4nc(-c5cccc(C#N)c5)ccc4=O)c3)nc2)CC1`, the inhibition in assay [1] was 17.5%.

Turning to `O=C1C[C@@H](c2ccccc2)Oc2cc(O)cc(O)c21`, the inhibition in assay [1] came out at 50.7%.

Regarding `NC(=O)c1cccnc1`, the inhibition in assay [1] was 2.11%.

For `CC1(C)CCC(C)(C)c2cc(NC(=O)c3ccc(C(=O)O)cc3)ccc21`, in assay [1], the inhibition was 17.1%.

Regarding `O=C1NC(=O)C(c2ccccc2[N+](=O)[O-])=C1Nc1ccc(O)c(Cl)c1`, in assay [1], the inhibition worked out at 3.99%.

Take `Cc1nc2ccc(NC(=O)Nc3ccnc4cccnc34)cc2o1`: the inhibition in assay [1] is 76%.

Consider `OCc1ccc(-c2ccc(-c3ccc(CO)s3)o2)s1`, for which the inhibition in assay [1] amounted to 102%.

Consider `C[C@@H]1C(=O)O[C@H]2[C@H](O)C34C5C[C@@H](C(C)(C)C)[C@]36[C@@H](OC(=O)[C@@H]6O)O[C@@]4(C(=O)O5)[C@@]12O` (stereo not given in full), for which the inhibition in assay [1] is 21%.

On to `CC(=O)c1c(C)c2cnc(Nc3ccc(N4CCNCC4)cn3)nc2n(C2CCCC2)c1=O`, for which the inhibition in assay [1] is 3.93%.

On to `C=C(C)[C@@H]1CC[C@]2(C(=O)O)CC[C@]3(C)[C@H](CC[C@@H]4[C@@]5(C)CC[C@H](OC(=O)CC(C)(C)C(=O)O)C(C)(C)[C@@H]5CC[C@]43C)[C@@H]12`, for which, in assay [1], the inhibition is 26.3%.

Regarding `CC[S+]([O-])c1nc(-c2cccc(OCc3ccccc3)c2)cc(C(F)(F)F)n1` (stereo not given), in assay [1], the inhibition turned out to be 21.6%.

Take `CSc1cc2c(cc1C(F)(F)F)N(C(=O)Nc1cccnc1)CC2`: the inhibition in assay [1] is 19.3%.

For `Fc1ccc(CNc2ncnc3ccc(F)cc23)cc1`, in assay [1], the inhibition was -3.85%.

In the case of `Nc1[nH]cnc2ncnc1-2`, the inhibition in assay [1] was -1.89%.

`O=c1oc2cc(O)ccc2s1`: the inhibition in assay [1] is 15.3%.

Take `C[C@H](NC(=O)CNC(=O)c1cccc(Cl)c1)c1ccccc1`: the inhibition in assay [1] came out at 21.1%.

Turning to `Cc1nnc(C(C)C)n1[C@H]1C[C@H]2CC[C@@H](C1)N2CC[C@H](NC(=O)C1CCC(F)(F)CC1)c1ccccc1`, in assay [1], the inhibition amounted to 25%.

For `O=C(N/N=C/c1ccc(O)c(O)c1)c1cc2ccccc2cc1O`, in assay [1], the inhibition stood at 59.7%.

`CCCCCCCCCCCCCCCCCCCCCCCCCCCCO`: the inhibition in assay [1] was 3.55%.

As to `Oc1ccc(C(O)CNCCCCCCNCC(O)c2ccc(O)c(O)c2)cc1O` (stereo not given), the inhibition in assay [1] is -3.51%.

Take `CCCCC/N=c1/ccn(Cc2ccccc2)c2ccccc12`: the inhibition in assay [1] turned out to be -3.26%.

For `CN(C)C(=O)N[C@H]1CC[C@H](CCN2CCN(c3cccc(Cl)c3Cl)CC2)CC1`, the inhibition in assay [1] was determined as 18.9%.

Values taken from ChEMBL document CHEMBL4808148, “HDAC6 screening dataset using tau-based substrate in an enzymatic assay yields selective inhibitors and activators” (2021).
